Laboratory results published in PubChem BioAssay.
Inconclusive results are not listed. The source made the active and inactive calls.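 Rule for the calls, unless noted: active = inhibition above 50%, about 3 SD of the validation set; inactive = the rest.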

How the values were obtained:
[1] = rapamycin-like changes in RPL19A-GFP expression – cell-based, S. cerevisiae, multiplex flow cytometry, primary screen (AID 1862; in the data active = percent of DMSO control GFP below about 86%;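 note: lower values mimic rapamycin by blocking the RPL19A rise seen in DMSO cells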); conditions: S. cerevisiae RPL19A-GFP strain, flow cytometry fluorescence, 3 h; at 10 µM; stronger effect = lower value
[2] = TOR pathway GLN3 branch reporter MEP2-GFP changes – S. cerevisiae, multiplex flow cytometry, primary screen (AID 1867;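 active = GFP response, as percent of the DMSO control, above the screen-wide mean plus 3 SD, about 139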;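 note: median GFP channel fluorescence of barcode-gated MEP2-GFP cells measured by flow cytometry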); conditions: S. cerevisiae MEP2-GFP strain, 3 h, at 10 µM, stronger effect = higher value, 100% means same as DMSO wells
[3] = TOR pathway RTG branch CIT2 reporter changes – S. cerevisiae, GFP fusion, multiplex flow cytometry, primary screen (AID 1870;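 active = percent response above a set limit, the screen-wide mean plus 3 SD, cut at about 130% in these data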;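 note: barcoded CIT2-GFP strain pooled with four other GFP strains with rapamycin as positive control; median GFP fluorescence per well over plate mean of DMSO wells so 100% = DMSO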); conditions: S. cerevisiae CIT2-GFP expression, 3 h, at 10 µM, stronger effect = higher value
[4] = TOR pathway LAP4-GFP level changes – S. cerevisiae, multiplex flow cytometry, primary screen (AID 1873;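 active = GFP signal, as percent of the solvent control, above the screen mean plus 3 SD, about 149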); conditions: S. cerevisiae LAP4-GFP expression, 3 h, at 10 µM, stronger effect = higher value
[5] = yeast AGP1-GFP level changes, GLN3 branch – cell-based, multiplex flow cytometry, S. cerevisiae, primary screen (AID 1887;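 active = GFP signal above the screen-wide mean plus 3 SD, that is over about 124.5% of the solvent control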;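 note: AGP1-GFP fusion strain of S. cerevisiae within a five-strain barcoded multiplex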); conditions: 3 h, at 10 µM, stronger effect = higher value
[6] = reduced mouse 2C T cell binding to pMHC/ICAM-1 vesicles – MLPCN validation set, flow cytometry, LFA-1/ICAM-1 modulator project, pilot screen (AID 2523;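 active = response below a set limit, under 55% cells CD8-positive and vesicle-bound, and CD8 cells' 90th-percentile brightness under 279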;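 for vesicle binding response: mean PE anti-B7-1 fluorescence of CD8+ cells relative to row control; 100% = QL9-loaded vesicles with DMSO vehicle in the same plate row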); conditions: 2C mouse CD8+ T cells, at 7 µM, stronger effect = lower value; double positive events: measured here: CD8+/vesicle+ event percentage
[7] = biological target: Integrin beta-1 (Homo sapiens) + Integrin alpha-4 (Homo sapiens) (UniProt P13612+P05556); assay: alpha4beta1 integrin LIBS antibody binding reduction – U937 cells, HUTS-21 mAb, flow cytometry, validation set, VLA-4 allosteric modulator project, pilot screen (AID 2674); conditions: HUTS-21 LIBS mAb binding, at 6.7 µM, stronger effect = higher value, binding induced by LDV ligand;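 note: antibody binding induced by the VLA-4 ligand LDV present at three times its Kd; 0% = LDV ligand with antibody and no compound and 100% = antibody without LDV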
[8] = calorie-restriction mimetic ROS inhibitors, yeast – validation compound set, pilot screen (AID 2706;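 active = superoxide response below 65% of plate, a cut near 3 SD across the whole screen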;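 note: yeast exposed to compound for one week at 30 degrees C before staining; 100% = mean of all compound wells on the same plate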); conditions: S. cerevisiae aging, superoxide DHE fluorescence; at 10 µM, stronger effect = lower value
[9] = biological target: Beta-adrenergic receptor kinase 1 (Homo sapiens) (UniProt P25098); assay: GRK2 binders displacing RNA aptamer, biochemical, validation, human GRK2, bead flow cytometry (AID 488806;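 active = aptamer binding inhibition above 30%, about 3 SD of noise from non-fluorescent compounds; inactive = inhibition at or below 30%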); conditions: bead-bound GRK2, FAM-aptamer displacement, at 10 µM, stronger effect = higher value
[10] = biological target: AP-2 complex subunit beta (Homo sapiens) (UniProt P63010); assay: beta-arrestin/AP2 interaction blockers – biochemical, validation set, GST-AP2 beads, flow cytometry, pilot screen (AID 504541;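 active = inhibition above 54%, about 3 SD of non-fluorescent compounds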;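 note: AP2 carries R879A mutation and is captured from E. coli lysate; bead-bound FITC arrestin peptide fluorescence measuring arrestin peptide binding to AP2; 0% = DMSO wells and 100% = excess unlabeled arrestin peptide control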); conditions: FITC arrestin peptide, at 10 µM, stronger effect = higher value, AP2 beta2 appendage fragment, R879A mutant
[11] = cytosolic pH regulators acting via V-ATPase – S. cerevisiae, pHLuorin, HTS validation (AID 504600; in the data active = response above about 15%;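 note: plate controls were DMSO for no effect and reference compound for full effect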); conditions: V-ATPase proton transport, at 10 µM, stronger effect = higher value
[12] = tested on: anti-desmoglein-3 scFv antibody binding to human DSG3; assay: blockers of pathogenic pemphigus antibody–desmoglein-3 binding – biochemical, validation compound set, bead-based, flow cytometry, pilot screen (AID 588368;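 active = binding below the plate cutoff, the plate median minus 3 SD, with a reading above zero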;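 note: signal is the median channel fluorescence of bead-bound GFP antibody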); conditions: Protein G beads, DSG3-Fc, scFv-GFP binding, at 10 µM, stronger effect = lower value
[13] = Nile Red efflux blockade in pump-expressing yeast – validation compound set, multiplex, phenotypic, pilot screen (AID 588506;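 active = efflux inhibition above 0.42, the validation set average plus 4 SD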;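 note: Nile Red retained in cells so higher fluorescence means more efflux inhibition; 0 = negative control wells and 1 = enniatin B 25 µM full block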); conditions: S. cerevisiae pump-expressing triplex, Nile Red efflux flow cytometry; at 10 µM; stronger effect = higher value; the pumps come from Candida albicans
[14] = biological target: ATP-binding cassette sub-family B member 6 (Homo sapiens) (UniProt Q9NP58); assay: blockers of ABCB6-driven porphyrin uptake – K562-ABCB6 cells, flow cytometry, validation set, pilot screen (AID 588550;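 active = inhibition above the screen-wide mean plus 3 SD, about 51%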;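 note: 0% = DMSO wells and 100% = benzethonium chloride 70 µM positive control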); conditions: K562-ABCB6 porphyrin accumulation, 1 h, at 10 µM, stronger effect = higher value
[15] = AML differentiation inducers, ER-HoxA9 marrow cells – cell-based, GFP/MAC1 double positive, flow cytometry, validation set, primary screen (AID 588685;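 active = differentiation response of at least 50%, scaled between solvent and reference control, from cells with both markers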;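 note: compound exposure lasts four days before antibody staining and flow analysis; 0% = DMSO wells and 100% = 5 µM fulvestrant positive control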); conditions: stronger effect = higher value, normalized: vehicle 0, fulvestrant 100

AP-2 complex subunit beta (Homo sapiens), sequence (P63010 whole entry, looked up, the tested form may be a part, one chain of several): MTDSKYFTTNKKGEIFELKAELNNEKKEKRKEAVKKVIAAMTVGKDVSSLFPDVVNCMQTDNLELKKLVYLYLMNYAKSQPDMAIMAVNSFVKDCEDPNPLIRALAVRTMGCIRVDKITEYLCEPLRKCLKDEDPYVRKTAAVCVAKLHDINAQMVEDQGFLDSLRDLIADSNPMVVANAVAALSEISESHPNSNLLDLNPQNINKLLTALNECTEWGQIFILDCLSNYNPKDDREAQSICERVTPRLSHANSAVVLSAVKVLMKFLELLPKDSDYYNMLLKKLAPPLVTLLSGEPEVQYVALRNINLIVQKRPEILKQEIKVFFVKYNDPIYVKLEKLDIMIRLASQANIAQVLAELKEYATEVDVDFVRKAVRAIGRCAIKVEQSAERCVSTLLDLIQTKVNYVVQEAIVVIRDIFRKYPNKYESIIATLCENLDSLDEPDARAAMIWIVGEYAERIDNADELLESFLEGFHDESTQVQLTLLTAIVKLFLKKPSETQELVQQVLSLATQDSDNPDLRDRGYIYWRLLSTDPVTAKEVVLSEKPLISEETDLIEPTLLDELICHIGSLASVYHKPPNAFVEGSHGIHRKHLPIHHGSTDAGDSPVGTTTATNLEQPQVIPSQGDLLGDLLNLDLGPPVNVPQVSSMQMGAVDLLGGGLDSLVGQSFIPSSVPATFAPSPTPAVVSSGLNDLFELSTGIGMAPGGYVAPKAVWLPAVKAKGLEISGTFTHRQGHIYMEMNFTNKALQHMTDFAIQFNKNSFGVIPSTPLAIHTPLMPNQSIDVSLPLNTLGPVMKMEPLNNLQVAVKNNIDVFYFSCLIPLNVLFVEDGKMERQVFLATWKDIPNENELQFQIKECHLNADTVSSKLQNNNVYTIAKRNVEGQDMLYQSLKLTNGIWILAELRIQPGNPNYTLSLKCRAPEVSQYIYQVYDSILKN
Beta-adrenergic receptor kinase 1 (Homo sapiens), sequence (P25098 whole entry, looked up): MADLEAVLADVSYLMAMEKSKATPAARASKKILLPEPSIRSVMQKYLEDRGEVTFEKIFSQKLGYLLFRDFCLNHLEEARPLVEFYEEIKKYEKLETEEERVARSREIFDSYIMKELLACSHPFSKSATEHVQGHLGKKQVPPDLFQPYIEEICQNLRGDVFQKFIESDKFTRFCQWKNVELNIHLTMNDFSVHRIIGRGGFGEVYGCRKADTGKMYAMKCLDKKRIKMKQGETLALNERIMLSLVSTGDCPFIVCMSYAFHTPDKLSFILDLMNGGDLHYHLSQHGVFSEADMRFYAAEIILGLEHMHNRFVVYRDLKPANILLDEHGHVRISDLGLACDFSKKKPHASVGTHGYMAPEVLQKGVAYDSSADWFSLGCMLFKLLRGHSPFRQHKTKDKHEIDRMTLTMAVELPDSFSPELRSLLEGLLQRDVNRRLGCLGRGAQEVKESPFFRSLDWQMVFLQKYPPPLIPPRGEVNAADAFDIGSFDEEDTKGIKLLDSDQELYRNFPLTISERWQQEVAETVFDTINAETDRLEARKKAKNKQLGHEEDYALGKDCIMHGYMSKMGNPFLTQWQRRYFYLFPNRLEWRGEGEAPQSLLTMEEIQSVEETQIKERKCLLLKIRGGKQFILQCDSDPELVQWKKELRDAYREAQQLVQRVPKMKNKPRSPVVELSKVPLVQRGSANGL
ATP-binding cassette sub-family B member 6 (Homo sapiens), sequence (Q9NP58 whole entry, looked up): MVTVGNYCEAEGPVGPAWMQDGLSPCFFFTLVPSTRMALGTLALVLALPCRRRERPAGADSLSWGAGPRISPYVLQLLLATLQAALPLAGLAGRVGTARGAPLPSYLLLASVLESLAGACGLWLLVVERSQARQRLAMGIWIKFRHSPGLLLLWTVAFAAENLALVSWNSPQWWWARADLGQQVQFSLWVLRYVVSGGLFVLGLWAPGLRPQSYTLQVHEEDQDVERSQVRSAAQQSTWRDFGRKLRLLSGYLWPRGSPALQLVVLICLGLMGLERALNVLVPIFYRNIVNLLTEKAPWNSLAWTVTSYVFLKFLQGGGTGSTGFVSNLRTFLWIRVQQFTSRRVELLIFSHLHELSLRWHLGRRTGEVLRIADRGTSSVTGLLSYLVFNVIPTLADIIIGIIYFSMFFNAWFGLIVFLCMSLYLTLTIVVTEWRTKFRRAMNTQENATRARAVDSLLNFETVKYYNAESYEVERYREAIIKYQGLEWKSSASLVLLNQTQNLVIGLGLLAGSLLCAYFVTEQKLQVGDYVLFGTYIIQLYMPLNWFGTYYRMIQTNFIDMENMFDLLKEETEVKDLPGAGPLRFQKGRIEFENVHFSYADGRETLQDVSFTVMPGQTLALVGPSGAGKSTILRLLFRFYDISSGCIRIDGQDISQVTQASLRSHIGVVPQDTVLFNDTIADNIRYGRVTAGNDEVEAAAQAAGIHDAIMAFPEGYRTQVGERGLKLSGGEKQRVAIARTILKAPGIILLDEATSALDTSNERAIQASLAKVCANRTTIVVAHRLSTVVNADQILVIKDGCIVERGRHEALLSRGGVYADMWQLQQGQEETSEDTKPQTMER
Integrin beta-1 (Homo sapiens) + Integrin alpha-4 (Homo sapiens), sequence (P05556 whole entry, looked up): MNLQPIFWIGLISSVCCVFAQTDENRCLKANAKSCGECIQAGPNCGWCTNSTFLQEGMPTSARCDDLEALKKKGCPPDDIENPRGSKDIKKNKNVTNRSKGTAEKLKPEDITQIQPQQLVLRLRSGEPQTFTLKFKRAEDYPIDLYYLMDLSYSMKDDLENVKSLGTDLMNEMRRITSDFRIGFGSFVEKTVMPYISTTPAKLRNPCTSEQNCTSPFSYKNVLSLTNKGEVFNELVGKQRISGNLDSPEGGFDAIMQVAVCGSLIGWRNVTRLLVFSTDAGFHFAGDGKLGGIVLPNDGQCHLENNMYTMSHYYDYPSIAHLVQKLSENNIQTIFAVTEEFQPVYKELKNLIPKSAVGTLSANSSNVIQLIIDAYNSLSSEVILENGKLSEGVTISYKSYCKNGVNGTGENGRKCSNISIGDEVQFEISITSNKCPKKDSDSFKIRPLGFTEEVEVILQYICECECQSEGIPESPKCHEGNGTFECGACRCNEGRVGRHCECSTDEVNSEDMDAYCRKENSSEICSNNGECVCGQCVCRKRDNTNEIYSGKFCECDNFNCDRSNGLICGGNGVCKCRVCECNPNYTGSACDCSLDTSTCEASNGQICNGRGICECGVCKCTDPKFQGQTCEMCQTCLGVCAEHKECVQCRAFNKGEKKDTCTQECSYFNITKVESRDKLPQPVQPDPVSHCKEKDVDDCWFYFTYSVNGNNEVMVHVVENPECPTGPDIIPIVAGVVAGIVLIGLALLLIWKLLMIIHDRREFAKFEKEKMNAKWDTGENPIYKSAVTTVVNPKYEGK
Integrin beta-1 (Homo sapiens) + Integrin alpha-4 (Homo sapiens), sequence (P13612 whole entry, looked up): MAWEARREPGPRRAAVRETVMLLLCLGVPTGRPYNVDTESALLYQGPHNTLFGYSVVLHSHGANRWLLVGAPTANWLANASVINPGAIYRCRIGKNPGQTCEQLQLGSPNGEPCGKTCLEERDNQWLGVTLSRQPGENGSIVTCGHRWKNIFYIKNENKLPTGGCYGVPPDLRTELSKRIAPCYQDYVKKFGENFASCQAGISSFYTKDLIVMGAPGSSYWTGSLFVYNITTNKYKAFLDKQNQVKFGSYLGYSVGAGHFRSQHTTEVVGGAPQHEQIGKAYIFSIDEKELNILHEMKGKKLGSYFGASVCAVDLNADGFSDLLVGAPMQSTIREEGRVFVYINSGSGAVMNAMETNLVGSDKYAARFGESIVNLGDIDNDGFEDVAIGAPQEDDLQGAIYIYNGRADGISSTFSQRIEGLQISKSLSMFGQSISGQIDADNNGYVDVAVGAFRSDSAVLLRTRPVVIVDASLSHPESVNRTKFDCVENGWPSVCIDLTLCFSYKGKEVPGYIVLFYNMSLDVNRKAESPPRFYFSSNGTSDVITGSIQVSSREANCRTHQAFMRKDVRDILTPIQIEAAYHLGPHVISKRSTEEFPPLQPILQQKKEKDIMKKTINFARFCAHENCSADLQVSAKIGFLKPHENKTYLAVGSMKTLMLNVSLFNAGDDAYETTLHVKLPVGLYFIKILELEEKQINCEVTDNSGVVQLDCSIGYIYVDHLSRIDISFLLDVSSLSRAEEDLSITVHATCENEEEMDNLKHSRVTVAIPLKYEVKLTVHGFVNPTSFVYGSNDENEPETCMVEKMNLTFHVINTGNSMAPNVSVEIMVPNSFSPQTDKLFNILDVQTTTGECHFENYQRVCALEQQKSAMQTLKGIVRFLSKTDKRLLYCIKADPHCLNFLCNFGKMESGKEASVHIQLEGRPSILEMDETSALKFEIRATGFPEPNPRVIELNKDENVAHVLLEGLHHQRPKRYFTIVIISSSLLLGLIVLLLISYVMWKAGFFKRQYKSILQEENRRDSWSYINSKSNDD

| SMILES | percent of DMSO control GFP [1] | GFP response vs DMSO [2] | percent response of DMSO control [3] | GFP response vs DMSO [4] | GFP response, % of DMSO [5] | double positive events [6] [%] | vesicle binding response [6] | inhibition [7] | superoxide response (% of plate) [8] | aptamer binding inhibition [9] | inhibition [10] | response [11] | binding (% of control) [12] | efflux inhibition (fraction of control) [13] | inhibition [14] | differentiation response [15] |
| --- | --- | --- | --- | --- | --- | --- | --- | --- | --- | --- | --- | --- | --- | --- | --- | --- |
| Cc1nc2sccn2c(=O)c1CCN1CCC(=C(c2ccc(F)cc2)c2ccc(F)cc2)CC1 | 101% (inactive) | 98.6% (inactive) | 105% (inactive) | 121% (inactive) | 121% (inactive) | 61.2 | 217% (inactive) | 2.29% (inactive) | 86.3% (inactive) | -2% (inactive) | -0.42% (inactive) | -6.88% (inactive) | 109% (inactive) | 0.08 (inactive) | 2% (inactive) | -4% (inactive) |
| COc1ccc(C2NC(=O)c3ccccc3N2)cc1OC (stereo not given) | 98.8% (inactive) | 99.9% (inactive) | 96.9% (inactive) | 94.3% (inactive) | 92.2% (inactive) | 64.4 | 117% (inactive) | 10.9% (inactive) | 108% (inactive) | 5% (inactive) | 3.03% (inactive) | 1.73% (inactive) | 95.1% (inactive) | 0.06 (inactive) | 11% (inactive) | -3.43% (inactive) |
| COc1ccc2oc(=O)c(C(=O)N3CCN(c4ccccc4)CC3)cc2c1 | 97.8% (inactive) | 93.8% (inactive) | 101% (inactive) | 89.3% (inactive) | 90.3% (inactive) | 52.5 | 130% (inactive) | 12.8% (inactive) | 110% (inactive) | 2% (inactive) | 10.5% (inactive) | -1.57% (inactive) | 101% (inactive) | -0.54 (inactive) | 10% (inactive) | 25.6% (inactive) |
| CC(CCc1ccccc1)NCC(O)c1ccc(O)c(C(N)=O)c1 (stereo not given) | 99.5% (inactive) | 98.9% (inactive) | 107% (inactive) | 109% (inactive) | 105% (inactive) | 52.5 | 175% (inactive) | -2.11% (inactive) | 97.6% (inactive) | 0% (inactive) | -4.92% (inactive) | -3.48% (inactive) | 101% (inactive) | -0.2 (inactive) | 9% (inactive) | -6.66% (inactive) |
| CCOC(=O)c1ccc2[nH]c(C)c(CCC(C)=O)c(=O)c2c1 | 102% (inactive) | 98.9% (inactive) | 109% (inactive) | 88.3% (inactive) | 97.9% (inactive) | 57.1 | 228% (inactive) | 0.69% (inactive) | 91.5% (inactive) | 1% (inactive) | 1.85% (inactive) | 6.01% (inactive) | 108% (inactive) | -0.12 (inactive) | 6% (inactive) | -11.5% (inactive) |
| O=C(NNC(=O)c1cccs1)c1ccco1 | 104% (inactive) | 104% (inactive) | 111% (inactive) | 111% (inactive) | 111% (inactive) | 56.8 | 159% (inactive) | -3.04% (inactive) | 95.2% (inactive) | 1% (inactive) | -10.8% (inactive) | 8.92% (inactive) | 102% (inactive) | -0.05 (inactive) | 16% (inactive) | 1.41% (inactive) |
| COc1ccc2c(c1)C(=O)CC(c1ccccc1F)O2 (stereo not given) | 95.8% (inactive) | 103% (inactive) | 93.9% (inactive) | 92.3% (inactive) | 87% (inactive) | 62 | 135% (inactive) | 10% (inactive) | 97% (inactive) | 0% (inactive) | 21.8% (inactive) | -0.49% (inactive) | 94.1% (inactive) | 0.44 (active) | -46% (inactive) | -11.5% (inactive) |
| CCN(Cc1ccncc1)Cc1nc(Cc2ccccc2Cl)no1 | 95.8% (inactive) | 98.9% (inactive) | 102% (inactive) | 95.4% (inactive) | 94.2% (inactive) | 53.4 | 164% (inactive) | -12.4% (inactive) | 111% (inactive) | 2% (inactive) | 8.49% (inactive) | 2.76% (inactive) | 101% (inactive) | 0.25 (inactive) | 7% (inactive) | -27.6% (inactive) |
| CNCCC=C1c2ccccc2CCc2ccccc21 | 100% (inactive) | 98.9% (inactive) | 110% (inactive) | 97.4% (inactive) | 102% (inactive) | 49.9 | 151% (inactive) | 21.2% (inactive) | 110% (inactive) | 0% (inactive) | -0.2% (inactive) | 4.21% (inactive) | 100% (inactive) | -0.12 (inactive) | 11% (inactive) | -13.1% (inactive) |
| COc1ccc(CCNC(=S)NC(=O)/C=C/c2ccc(C)cc2)cc1OC | 101% (inactive) | 107% (inactive) | 106% (inactive) | 103% (inactive) | 95.4% (inactive) | 51.6 | 136% (inactive) | 3.49% (inactive) | 98.2% (inactive) | 2% (inactive) | 13.3% (inactive) | -1.1% (inactive) | 106% (inactive) | 0.22 (inactive) | 4% (inactive) | -8.27% (inactive) |
| CC(C)Cn1c(=S)[nH]c2cc(C(=O)O)ccc2c1=O | 105% (inactive) | 97.9% (inactive) | 108% (inactive) | 84.3% (inactive) | 98.5% (inactive) | 61 | 197% (inactive) | -1.17% (inactive) | 106% (inactive) | 4% (inactive) | -1.44% (inactive) | -0.3% (inactive) | 96.7% (inactive) | -0.01 (inactive) | 2% (inactive) | -26% (inactive) |
| COc1ccc(C=NCC2COc3ccccc3O2)cc1OC (stereo not given) | 103% (inactive) | 101% (inactive) | 98.8% (inactive) | 90.3% (inactive) | 95.5% (inactive) | 62.8 | 187% (inactive) | 0.69% (inactive) | 104% (inactive) | -1% (inactive) | 17.1% (inactive) | -2.12% (inactive) | 107% (inactive) | 0.63 (active) | 10% (inactive) | -5.05% (inactive) |
| CCCCC1C(=O)N(c2ccccc2)N(c2ccccc2)C1=O | 98.1% (inactive) | 117% (inactive) | 101% (inactive) | 89.7% (inactive) | 97.5% (inactive) | 66 | 258% (inactive) | 3.55% (inactive) | 94.9% (inactive) | 0% (inactive) | 33.1% (inactive) | -1.74% (inactive) | 111% (inactive) | -0.06 (inactive) | 8% (inactive) | 17.2% (inactive) |
| CO[C@@H]1O[C@@H]2COC(c3ccccc3)O[C@@H]2[C@@H](OC)[C@@H]1O (stereo not given in full) | 103% (inactive) | 104% (inactive) | 106% (inactive) | 96.4% (inactive) | 99.6% (inactive) | 56 | 166% (inactive) | 5.36% (inactive) | 117% (inactive) | 5% (inactive) | 15.1% (inactive) | 4.1% (inactive) | 102% (inactive) | 0.1 (inactive) | 4% (inactive) | -9.89% (inactive) |
| CN(CCCN1CCOCC1)Cc1cn(C)nc1-c1ccccc1F | 95.5% (inactive) | 106% (inactive) | 104% (inactive) | 124% (inactive) | 114% (inactive) | 62.1 | 246% (inactive) | -8.78% (inactive) | 104% (inactive) | -1% (inactive) | 70.2% (active) | 2.44% (inactive) | 112% (inactive) | 0.04 (inactive) | 2% (inactive) | -1.05% (inactive) |
| O=C(O)CCSc1nc2ccccc2s1 | 104% (inactive) | 99.9% (inactive) | 102% (inactive) | 106% (inactive) | 95.8% (inactive) | 49.5 | 183% (inactive) | -9.57% (inactive) | 115% (inactive) | 7% (inactive) | -3.62% (inactive) | -1.68% (inactive) | 101% (inactive) | 0.44 (active) | 8% (inactive) | 17.6% (inactive) |
| COc1cc(C2CC(=O)NC3=C2C(=O)CC(C)(C)C3)ccc1O (stereo not given) | 99.6% (inactive) | 99.9% (inactive) | 105% (inactive) | 100% (inactive) | 103% (inactive) | 61.3 | 141% (inactive) | 11.9% (inactive) | 98.7% (inactive) | 4% (inactive) | 22.3% (inactive) | -2.29% (inactive) | 96.5% (inactive) | -0.09 (inactive) | 4% (inactive) | 0% (inactive) |
| COC(=O)C1=C(C)NC(C)=C(C(=O)OC)C1c1ccccc1[N+](=O)[O-] | 102% (inactive) | 104% (inactive) | 102% (inactive) | 108% (inactive) | 94.6% (inactive) | 53.9 | 186% (inactive) | 5.36% (inactive) | 93.7% (inactive) | -2% (inactive) | 34.7% (inactive) | -7.73% (inactive) | 104% (inactive) | -0.39 (inactive) | 12% (inactive) | -8.27% (inactive) |
| COc1ccc(-c2noc(CCc3ccccc3)n2)cc1 | 103% (inactive) | 109% (inactive) | 90% (inactive) | 101% (inactive) | 91.8% (inactive) | 56.4 | 174% (inactive) | 4.42% (inactive) | 99.8% (inactive) | 0% (inactive) | 4.14% (inactive) | -3.58% (inactive) | 111% (inactive) | 0.48 (active) | 0% (inactive) | -0.2% (inactive) |
| CCN(CC)Cc1c[nH]c2c(C(=O)OC)cccc12 | 98.8% (inactive) | 104% (inactive) | 105% (inactive) | 102% (inactive) | 99.1% (inactive) | 60.2 | 183% (inactive) | 10% (inactive) | 98.4% (inactive) | 0% (inactive) | 12.3% (inactive) | -5.36% (inactive) | 105% (inactive) | -0.28 (inactive) | 7% (inactive) | -24.4% (inactive) |
